# WRN helicase inh-1: blocks human WRN helicase; hit rate 0.46% among 360,000; WRN helicase unwinding, fluorescent forked duplex, kinetic; Potency, µM (doses to about 114 µM), for inactives: top-dose activity change, negative = inhibition, most hits filed as inhibitors; Q14191; also: % is scaled to controls: 0 for no effect and ±100 for the full control effect; nearly all actives have a fitted effect of over 55% in size
#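 WRN at 20 nM final was preincubated with compound for 15 min at room temperature; reaction started with 100 nM forked duplex oligonucleotide carrying fluorophore and quencher plus 2 mM ATP (final). Unwinding followed kinetically by red fluorescence (ex 525/em 598 nm).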
# Pol eta inh-1: DNA polymerase eta (human) inhibition; Q9Y253; recombinant Pol eta, fluorescent DNA replication assay; Potency, µM (titrated, usually from 114 µM), inactives show top-dose activity change, negative = inhibition, usual class: inhibitors; hit rate 1.2% among 390,000; also: % is scaled to controls: 0 for no effect and ±100 for the full control effect
#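 Pol eta at 10 nM preincubated with compounds 15 min at room temperature; reaction started with fluorescent substrate (50 nM final) and read kinetically at 0 and 10 min.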
# POLI inh: inhibitors of human DNA polymerase iota | Pol iota fluorescent replication assay, 10 min | Potency, µM (highest dose often 115 µM), without a hit: at the top dose activity, negative = inhibition, most hits filed as inhibitors | hit rate 1% among 390,000
#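 Pol iota at 10 nM preincubated 15 min with compounds at room temperature; reaction started with fluorescent substrate, 50 nM final. Fluorescence read kinetically at 0 and 10 min; buffer-only wells as negative control.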
# Pol kappa inh-1: DNA polymerase kappa (human) inhibition. hit rate 0.53% among 400,000. purified Pol kappa, fluorescent DNA synthesis assay, 10 min. Q9UBT6. Potency, µM (titrated, usually from 107 µM), inactives show top-dose activity, negative = inhibition, usual class: inhibitors; also: % is scaled to controls: 0 for no effect and ±100 for the full control effect
#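 Kinetic fluorescence screen: compound preincubated 15 min RT with 10 nM enzyme; 50 nM substrate (final) initiates; reads at 0/10 min.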
# Pol beta inh: blocks human DNA polymerase beta activity | Potency, µM (series often up to 114 µM), inactives show at the highest dose activity change, negative = inhibition, most hits filed as inhibitors | hit rate 1.3% among 340,000 | P06746 | AID 485314 | Pol beta primer extension/strand displacement, fluorescence kinetic; also: % is scaled to controls: 0 for no effect and ±100 for the full control effect
#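 Curves were derived by four-parameter Hill fits of normalized qHTS data. The kinetic fluorescent primer-extension read was taken at 0 and 10 min after 50 nM substrate, following a 15 min room-temperature preincubation of 10 nM enzyme with compounds.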
# FEN1 inh-1: human FEN1 inhibition; P39748; Recombinant FEN1 flap cleavage, fluorescence, 15 min; Potency, µM (highest dose often 114 µM), for the others: top-dose activity change, negative = inhibition, actives largely listed as inhibitors; hit rate 0.35% among 390,000; also: % is scaled to controls: 0 for no effect and ±100 for the full control effect; nearly all actives have a fitted effect of over 65% in size
# Target sequence (P39748 whole entry, looked up): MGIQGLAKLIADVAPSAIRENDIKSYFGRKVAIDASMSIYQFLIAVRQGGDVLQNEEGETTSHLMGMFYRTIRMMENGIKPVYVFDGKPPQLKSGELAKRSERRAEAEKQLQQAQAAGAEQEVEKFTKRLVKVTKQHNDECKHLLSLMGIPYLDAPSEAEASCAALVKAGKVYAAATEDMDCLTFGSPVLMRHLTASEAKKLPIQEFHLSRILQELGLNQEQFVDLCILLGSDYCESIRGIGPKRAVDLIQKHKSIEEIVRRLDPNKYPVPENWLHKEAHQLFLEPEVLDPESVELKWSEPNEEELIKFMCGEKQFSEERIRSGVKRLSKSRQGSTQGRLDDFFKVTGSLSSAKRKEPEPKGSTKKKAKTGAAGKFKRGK
#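 Potency values derive from four-parameter Hill fits of normalized qHTS data. The reaction used 10 nM FEN1 preincubated 15 min at room temperature with compound, then 50 nM DNA substrate, read at 0 and 15 min.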
# TbPGK inh: TbPGK inhibition, hit validation. AID 686980. hit rate 79% among 500. shares compounds with Pol kappa inh-1. TbPGK coupled GAPDH assay, Kinase-Glo luminescence. Potency, µM (doses to about 57.5 µM), for the others: at the highest dose activity change, negative = inhibition, hits mostly inhibitors; also: % is scaled to controls: 0 for no effect and ±100 for the full control effect; nearly all actives have a fitted effect of over 65% in size
# Target sequence (P07378 whole entry, looked up): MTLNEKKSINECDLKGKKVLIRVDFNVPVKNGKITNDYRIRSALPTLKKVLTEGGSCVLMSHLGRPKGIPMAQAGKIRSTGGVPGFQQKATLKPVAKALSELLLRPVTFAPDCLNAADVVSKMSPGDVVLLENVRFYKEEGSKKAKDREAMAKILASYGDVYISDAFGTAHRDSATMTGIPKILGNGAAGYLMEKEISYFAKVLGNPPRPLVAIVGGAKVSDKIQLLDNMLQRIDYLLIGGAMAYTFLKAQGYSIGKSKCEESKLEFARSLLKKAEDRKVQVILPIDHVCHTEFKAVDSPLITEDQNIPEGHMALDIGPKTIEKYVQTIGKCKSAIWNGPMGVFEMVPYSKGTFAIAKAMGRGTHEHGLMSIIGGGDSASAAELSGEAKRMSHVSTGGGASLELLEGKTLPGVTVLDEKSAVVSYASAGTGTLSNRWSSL
# Pol iota confirm: Human Pol iota inhibitor confirmatory assay; shares compounds with Pol kappa inh-1; Pol iota primer extension, TAMRA/BHQ fluorescence; Potency, µM, hits mostly inhibitors; hit rate 77% among 1,500; AID 720496
# Pol kappa inh-2: confirmation of human DNA polymerase kappa inhibitors. shares compounds with Pol eta inh-1. purified Pol-kappa, fluorescent strand-displacement substrate. Potency, µM, actives largely listed as inhibitors. hit rate 76% among 920. AID 720501
# Pol eta inh-2: Pol eta (human) inhibition, cherry-pick confirmation; shares compounds with Pol eta inh-1; Pol eta primer extension, TAMRA/BHQ fluorescence, 10 min; Potency, µM, usual class: inhibitors; hit rate 64% among 2,600; AID 720502
# FEN1 inh-2: FEN1 inhibition, cherry-pick retest | FEN1 flap cleavage, TAMRA/BHQ2 fluorogenic DNA substrate | hit rate 79% among 880 | AID 720498 | Potency, µM, most hits filed as inhibitors | shares compounds with FEN1 inh-1; also: nearly all actives have a fitted effect of over 60% in size
# WRN helicase inh-2: WRN helicase inhibition, cherry-pick retest; WRN helicase DNA unwinding, fluorescence kinetic; Potency, µM (titrated, usually from 57.1 µM), without a hit: top-dose activity, negative = inhibition, actives largely listed as inhibitors; shares compounds with WRN helicase inh-1; hit rate 63% among 610; also: nearly all actives have a fitted effect of over 65% in size
# TO DNA binding: binds DNA, flagged in WRN inhibitor counterscreen; Potency, µM (doses to about 57.1 µM), without a hit: top-dose activity change, negative = inhibition, hits mostly inhibitors; thiazole orange DNA binding displacement, fluorescence; hit rate 10% among 610; shares compounds with WRN helicase inh-1;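 also: drop in dye fluorescence marks compound binding to DNA; % is scaled to controls: 0 for no effect and ±100 for the full control effect; nearly all actives have a fitted effect of over 60% in size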
# BLM counter: blocks human BLM helicase in WRN counterscreen | Recombinant BLM helicase DNA unwinding, red fluorescence | hit rate 60% among 610 | Potency, µM (top dose mostly 57.1 µM), without a hit: at the top dose activity change, negative = inhibition, usual class: inhibitors | shares compounds with WRN helicase inh-1; also: nearly all actives have a fitted effect of over 60% in size
# * marks the source's active call; other numbers are inactive results; ? = inconclusive; nt = no result shown; ! = a repeat was not active; [ ] = remark or other dose. Rows were chosen to be rich in hits. Some 2.4% of all compounds tested hit in one or more screens of this group. Calls follow the shape of the dose curve; as a rule, active = well fitted curve in the direction sought with a large enough effect; inconclusive = small, poorly fitted or top-dose-only effect, or another doubt; inactive = no such curve, though single readings can be large; an effect the other way counts as inactive or inconclusive. Potency is read from the fitted curve at half-maximal effect.
SMILES,WRN helicase inh-1,Pol eta inh-1,POLI inh,Pol kappa inh-1,Pol beta inh,FEN1 inh-1,Pol iota confirm,Pol eta inh-2,WRN helicase inh-2,TO DNA binding,BLM counter,others
COc1ccc(C(=O)N=c2nc(-c3ccccc3)n(-c3ccccc3)s2)cc1,nt,nt,11.3%,-2.0%,nt,10.3%,nt,nt,nt,nt,nt,
CCOC(=O)N1CCc2c(sc3c2c(=O)n(Cc2ccccc2)c(=O)n3Cc2ccccc2Cl)C1,nt,-11.8%,33.8%,1.3%,3.7%,1.9%,nt,nt,nt,nt,nt,
O=C1c2cccc(NCCNCCO)c2C(=O)c2cccc(NCCNCCO)c21,7.08µM*,7.08µM*,44.7µM*,28.2µM*,nt,3.98µM*,18.9*,nt,6.07µM*,1.21µM*,7.64µM*,Pol kappa inh-2=18.9*
O=S(=O)(/N=C(/Sc1ccccc1)c1ccccc1)c1ccc(Cl)cc1,nt,nt,?,-18.5%,nt,-10.2%,nt,nt,nt,nt,nt,
Cc1ccc2onc(CC(=O)N3CCN(c4cc(Cl)ccc4C)CC3)c2c1,nt,-21.9%,3.9%,-10.5%,15.2%,2.0%,nt,nt,nt,nt,nt,
O=C(CCc1ccc(O)c(O)c1)N/N=C/c1cc2c(cc1[N+](=O)[O-])OCO2,?,17.8µM*,31.6µM*,25.1µM*,25.1µM*,?,?,30.1*,21.5µM*,30.4µM*,8.57µM*,
COc1cccc2c1C(=O)c1c(O)c3c(c(O)c1C2=O)C[C@@](O)(C(=O)CO)C[C@@H]3OC1CC(N)C(O)C(C)O1 (stereo partly drawn),2.99µM*,5.01µM*,35.5µM*,10.6µM*!,nt,6.31µM*,16.8*,60.1*,17.1µM*,96.3%,27.1µM*,Pol kappa inh-2=9.47*;FEN1 inh-2=33.8*
CCOc1ccc(N=Nc2c(=O)[nH]n3c(=O)cc(C)[nH]c23)cc1,-32.2%,-7.9%,-12.3%,-13.9%,-3.1%,-5.2%,nt,nt,nt,nt,nt,
COc1cc(/C=C2/SC(=S)N(CC(=O)O)C2=O)ccc1OC(=O)c1cccs1,?,?,?,-17.1%,-13.1%,0.0%,nt,nt,?,-13.1%,-16.6%,
O=C(c1ccc(=O)oc1)N1CCOCC1,?,1.78µM*,?,50.1µM*,5.01µM*,31.6µM*,nt,nt,5.41µM*,-0.7%,3.04µM*,TbPGK inh=4.11µM*
O=C(O)c1cccc(-c2ccc(/C=c3/sc4nc5ccccc5n4c3=O)o2)c1,39.8µM*,3.16µM*,?,22.4µM*,3.98µM*,12.6µM*,3.77*,5.36*,4.82µM*,?,1.92µM*,FEN1 inh-2=75.7*
Cc1ccc(OCC(=O)c2c(N)n(C)c(=O)n(C)c2=O)c([N+](=O)[O-])n1,44.7µM*,11.2µM*,10µM*,35.5µM*,nt,?,33.6*,30.1*,17.1µM*,-13.8%,4.82µM*,Pol kappa inh-2=10.6*
Cc1cc(Cl)ccc1NC(=O)C1CCN(S(=O)(=O)c2ccc3[nH]c(=O)ccc3c2)CC1,nt,-25.6%,11.5%,-1.8%[60.1 µM],?,2.7%,nt,nt,nt,nt,nt,
O=C(O)c1ccc(-n2cccc2/C=C2\SC(=O)N(Cc3cccc(Cl)c3)C2=O)cc1,nt,nt,nt,nt,nt,nt,?,30.1*,19.2µM*,-18.4%,13.6µM*,
Cc1cc(NC(=O)Cc2cccs2)no1,?,22.4µM*,7.94µM*,22.4µM*,8.91µM*,56.2µM*,15*,19*,8.57µM*,24.1µM*,0.961µM*,FEN1 inh-2=?
CN1C(=CC=C2C=C(I)C(=O)C(I)=C2)C(C)(C)c2ccccc21,4.74µM*,?,3.55µM*,?,?,31.6µM*,33.6*,47.8*,27.1µM*,88.3%,19.2µM*,Pol kappa inh-2=75.2*;FEN1 inh-2=84.9*
Cc1ccc(NN2C(=O)C=C(c3ccccc3)C2=O)cc1,?,-6.4%,?,-4.0%,3.1%,-22.5%,nt,nt,-19.7%,-6.0%,-21.8%,
O=C(O)CSc1cc(NS(=O)(=O)c2ccc(Cl)cc2)c2ccccc2c1O,12.6µM*,20µM*,3.16µM*,-18.1%,79.4µM*,35.5µM*,84.4*,75.7*,?,-12.5%,?,Pol kappa inh-2=67*;FEN1 inh-2=75.7*
C=C(NC(=O)C(=C)NC(=O)c1csc(C2=NC3c4csc(n4)C4NC(=O)c5csc(n5)C(C(C)(O)C(C)O)NC(=O)C5CSC(=N5)C(=CC)NC(=O)C(C(C)O)NC(=O)c5csc(n5)C3(CC2)NC(=O)C(C)NC(=O)C(=C)NC(=O)C(C)NC(=O)C(C(C)CC)NC2C=Cc3c(C(C)O)cc(nc3C2O)C(=O)OC4C)n1)C(N)=O (stereo not drawn),nt,nt,nt,-12.5%[60.1 µM],nt,nt,nt,nt,nt,nt,nt,
O=C(COc1ccccc1C(=O)N/N=C\c1ccc(O)c(O)c1)N/N=C/c1ccc(O)c(O)c1,0.267µM*,-97.9%,-103.1%,0.708µM*,0.282µM*,1.58µM*,0.423*,0.338*,0.271µM*,19.2µM*,0.121µM*,TbPGK inh=0.291µM*;FEN1 inh-2=16.9*
C/C(C/C(C)=C1/SC(=S)NC1=O)=C1\SC(=S)NC1=O,28.2µM*,3.55µM*,3.55µM*,20µM*,15.8µM*,12.6µM*,29.9*,6.01*,3.83µM*,-4.3%,?,FEN1 inh-2=19*
COCc1cc(C)nc(OCC(=O)N/N=C/c2ccc(-c3cc([N+](=O)[O-])ccc3C)o2)c1C#N,-3.2%,?,-7.4%,-4.0%,12.6%,-0.6%,nt,nt,nt,nt,nt,
O=C1/C(=C/c2ccsc2)CC/C1=C\c1cccs1,nt,nt,nt,-2.5%[60.1 µM],nt,nt,nt,nt,nt,nt,nt,

# Screens as filed in PubChem.
